In PubChem BioAssay (NCATS):
Values without a mark were called inactive. Inconclusive results are not listed. Entries that show only a call come without a potency. Activity calls are given as the source filed them. Unless noted, calls follow the shape of the dose curve; as a rule, active = well fitted curve in the direction sought with a large enough effect; inconclusive = small, poorly fitted or top-dose-only effect, or another doubt; inactive = no such curve, though single readings can be large; an effect the other way counts as inactive or inconclusive.

Columns and labels:
[1] = molecular target: Tumor necrosis factor (Homo sapiens) (UniProt P01375); test: qHTS assay to identify small molecules that stimulate Tumor Necrosis Factor-alpha (TNF-alpha) secretion (AID 651757; active = well fitted curve in the direction sought with a large enough effect in the signal ratio; the % refers to the signal ratio)
Sequence of Tumor necrosis factor (Homo sapiens) (P01375 whole entry, looked up): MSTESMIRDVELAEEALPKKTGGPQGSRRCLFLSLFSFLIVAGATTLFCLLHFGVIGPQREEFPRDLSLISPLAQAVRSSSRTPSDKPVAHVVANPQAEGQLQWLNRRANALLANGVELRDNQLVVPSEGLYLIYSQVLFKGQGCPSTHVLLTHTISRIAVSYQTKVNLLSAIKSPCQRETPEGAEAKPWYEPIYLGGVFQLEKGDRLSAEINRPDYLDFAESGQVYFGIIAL
Outline: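 Using 3000 THP-1 cells per well, compounds and controls were applied for 17 hrs at 37 C. Detection followed with two labeled anti-TNF-alpha antibodies (cryptate donor, XL665 acceptor) for 3 hr at room temperature, measured by TR-FRET.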

[2] = qHTS assay for environmental chemicals that activate the Aryl hydrocarbon Receptor (AhR) signaling pathway (AID 651777); settings: 1A2-DRE human hepatoma cells, luciferase, 24 h; activation: hits give high values; also: nearly all actives have a fitted effect of over 15% in size; also: potency is read from the fitted curve at half-maximal effect
Outline: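 Luminescence read-out: One-Glo added for 30 min at RT after 24 hr compound treatment (37 C, 5% CO2) of human hepatoma cells expressing a DRE/CYP1A2 promoter–luciferase reporter; increased signal indicates AhR activation.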

[3] = molecular target: Peroxisome proliferator-activated receptor alpha (Homo sapiens) (UniProt Q07869); test: qHTS assay for small molecule agonists of the peroxisome proliferator-activated receptor alpha (PPARalpha) signaling pathway (AID 651778); settings: PathHunter PPARalpha complementation, chemiluminescence, 6 h; hits give high values
Sequence of Peroxisome proliferator-activated receptor alpha (Homo sapiens) (Q07869 whole entry, looked up, the tested form may be a part): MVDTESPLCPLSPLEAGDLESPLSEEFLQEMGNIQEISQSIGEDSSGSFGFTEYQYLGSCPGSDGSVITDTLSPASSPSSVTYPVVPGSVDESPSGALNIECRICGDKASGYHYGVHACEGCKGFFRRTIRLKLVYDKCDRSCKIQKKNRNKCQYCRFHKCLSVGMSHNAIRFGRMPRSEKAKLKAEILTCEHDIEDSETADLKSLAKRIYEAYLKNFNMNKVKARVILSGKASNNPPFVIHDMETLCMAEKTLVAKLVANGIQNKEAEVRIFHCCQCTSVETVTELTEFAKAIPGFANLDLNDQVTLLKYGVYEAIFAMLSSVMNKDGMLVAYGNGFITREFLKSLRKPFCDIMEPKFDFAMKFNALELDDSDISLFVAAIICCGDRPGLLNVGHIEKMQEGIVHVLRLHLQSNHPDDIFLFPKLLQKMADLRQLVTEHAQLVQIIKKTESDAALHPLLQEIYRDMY
Outline: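 Enzyme-fragment complementation assay in which ligand-bound PPARalpha translocates and forms an active enzyme that generates chemiluminescence. Cells were plated overnight, exposed to compound for 6 hr at 37 C, and then given detection reagent for 60 min at room temperature.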

[4] = molecular target: Nuclear receptor ROR-gamma (Homo sapiens) (UniProt P51449); test: qHTS assay for small molecule antagonists of the retinoid-related orphan receptor gamma (ROR-gamma) signaling pathway (AID 651802);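 also: CHO cells with doxycycline-induced ROR-gamma expression; luciferase reporter luminescence driven by ROR response element; series mostly up to about 92 µM; nearly all actives have a fitted effect of over 60% in size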
Sequence of Nuclear receptor ROR-gamma (Homo sapiens) (P51449 whole entry, looked up): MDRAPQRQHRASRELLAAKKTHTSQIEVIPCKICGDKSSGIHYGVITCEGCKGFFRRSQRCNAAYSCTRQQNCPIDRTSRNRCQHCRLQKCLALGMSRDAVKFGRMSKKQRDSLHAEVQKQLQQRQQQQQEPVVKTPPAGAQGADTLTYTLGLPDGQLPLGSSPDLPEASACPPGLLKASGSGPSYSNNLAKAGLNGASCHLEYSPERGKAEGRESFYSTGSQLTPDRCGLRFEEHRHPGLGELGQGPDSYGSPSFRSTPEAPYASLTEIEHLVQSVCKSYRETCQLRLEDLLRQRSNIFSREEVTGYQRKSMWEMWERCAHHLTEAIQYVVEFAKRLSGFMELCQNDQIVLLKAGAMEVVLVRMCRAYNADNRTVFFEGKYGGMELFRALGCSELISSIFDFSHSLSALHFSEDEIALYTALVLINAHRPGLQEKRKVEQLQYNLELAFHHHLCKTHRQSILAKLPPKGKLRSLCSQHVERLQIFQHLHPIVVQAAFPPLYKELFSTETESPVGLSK
Outline: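 Doxycycline-induced reporter activity in engineered CHO cells (TET-inducible ROR, RORE-LUC) was measured by luminescence after 16hr compound exposure at 37C.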

[5] = qHTS assay for small molecule agonists of the antioxidant response element (ARE) signaling pathway measured by Nrf2-dependant transcriptional activity (AID 720636; active = well fitted curve in the direction sought with a large enough effect in the repeat runs; an effect the other way counts as inactive or inconclusive;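 also: HepG2 cells with an ARE-driven luciferase reporter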)
Outline: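 HepG2 ARE-luc reporter line, 1% dialyzed FBS; 6 hr attachment at 37 C, compound pinned in, 16 hr at 37 C/5% CO2; ONE-Glo, 30 min RT, luminescence read.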

[6] = qHTS assay for small molecule antagonists of the retinoid-related orphan receptor gamma (ROR-gamma) signaling pathway - cell viability counter screen (AID 720652; active = well fitted curve in the direction sought with a large enough effect in the repeat runs; an effect the other way counts as inactive or inconclusive;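 also: CHO reporter cells with doxycycline-induced ROR-gamma expression; series mostly up to about 92 µM; compound exposure lasted 16 hr before ATP read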)
Outline: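 ATP-based viability readout in the ROR-gamma reporter CHO cells after 16 hr compound exposure under doxycycline induction.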

[7] = qHTS assay for small molecule agonists of the antioxidant response element (ARE) signaling pathway measured by Nrf2-dependant transcriptional activity - cell viability counter screen (AID 720653; active = well fitted curve in the direction sought with a large enough effect in the repeat runs; an effect the other way counts as inactive or inconclusive); settings: ARE-bla HepG2 viability, CellTiter-Glo ATP luminescence, 16 h; hits give low values
Outline: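 ARE-bla HepG2 cells treated with compounds for 16 h at 37C; this counter screen measures viability as intracellular ATP by CellTiter-Glo luminescence after 30 min at room temperature.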

[8] = qHTS assay for cell viability of HEK293 cells (AID 743288); settings: ATP luminescence (CellTiter-Glo), 18 h, hits give low values; also: nearly all actives have a fitted effect of over 50% in size
Outline: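 After 18 h compound exposure at 37 C, parental HEK293 cells (2,000/well) are lysed with CellTiter-Glo and luminescence is read following 30 min at room temperature.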

[9] = qHTS assay for cell viability of the p53RE-bla HCT-116 cell line (AID 743292); also: nearly all actives have a fitted effect of over 55% in size
Outline: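 Luminescent ATP quantitation (CellTiter-Glo) served as the viability read-out; reagent was added after 16 h compound exposure at 37 C and read after 30 min at room temperature. Cells: p53RE-bla HCT-116, 4,000 per well.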

[10] = molecular target: Nuclear receptor subfamily 1 group I member 2 (Rattus norvegicus) (UniProt Q9R1A7); test: qHTS assay for small molecule activators of the rat pregnane X receptor (rPXR) signaling pathway (AID 651751; call rule not given here); settings: rPXR reporter cells, luciferase (One-Glo), 24 h
Sequence of Nuclear receptor subfamily 1 group I member 2 (Rattus norvegicus) (Q9R1A7 whole entry, looked up): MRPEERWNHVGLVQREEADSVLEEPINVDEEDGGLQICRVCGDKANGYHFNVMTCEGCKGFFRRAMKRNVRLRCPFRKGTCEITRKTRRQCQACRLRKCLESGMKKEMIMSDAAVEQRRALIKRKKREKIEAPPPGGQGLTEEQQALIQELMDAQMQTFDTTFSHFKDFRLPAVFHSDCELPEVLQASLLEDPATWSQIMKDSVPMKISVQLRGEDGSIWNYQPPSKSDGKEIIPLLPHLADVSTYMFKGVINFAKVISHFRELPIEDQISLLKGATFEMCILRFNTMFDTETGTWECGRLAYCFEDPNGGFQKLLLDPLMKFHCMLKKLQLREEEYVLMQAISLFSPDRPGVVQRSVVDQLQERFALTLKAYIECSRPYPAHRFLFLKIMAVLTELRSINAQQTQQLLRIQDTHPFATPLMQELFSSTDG

[11] = qHTS assay for small molecule activators of the human pregnane X receptor (PXR) signaling pathway (AID 720659; call rule not given here)
[12] = qHTS assay for small molecule disruptors of the mitochondrial membrane potential - 1 hr assay (AID 651754; calls by dose curve; also: nearly all actives have a fitted effect of over 35% in size)
Outline: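 In this qHTS format, a 1 hr compound treatment of HepG2 cells precedes Mito-MPS staining, and membrane potential is judged from aggregate (red) against monomer (green) fluorescence intensity.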

[13] = qHTS assay for small molecule disruptors of the mitochondrial membrane potential - 5 hr assay (AID 651755; calls by dose curve; also: nearly all actives have a fitted effect of over 40% in size)
Outline: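 Read-out: ratiometric Mito-MPS fluorescence, green monomer (ex 490/em 535) vs red mitochondrial aggregate (ex 540/em 590). HepG2 cells treated 5 hr at 37C before 30 min dye loading.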

[14] = qHTS assay to identify small molecules that stimulate interleukin-8 (IL-8) secretion (AID 651758; active = well fitted activation curve with a large enough effect in the signal ratio; the % refers to the signal ratio)
Outline: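 Compounds are added to THP-1 cells (2000 per well) and left 16 hrs at 37 C. A labeled anti-IL-8 antibody pair is then added, and IL-8 secretion is measured by time-resolved FRET after 1-3 hrs at room temperature.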

SMILES	Potency [1]	activation [2] [%]	max response [3] [%]	Potency [4]	outcome [5]	Potency [6]	max response [7] [%]	max response [8] [%]	Potency [9]	max response [10] [%]	outcome [11]	Potency [12]	Potency [13]	Potency [2]	Potency [14]
C/C(C=O)=C/c1ccccc1	inactive	-1.35	-3.84	inactive	inactive	inactive	-7.12	5.25	inactive	2.25	inactive	–	–	–	–
O=Nc1ccc(NO)cc1	–	6.63	-1.48	–	inactive	–	2.71	-9.92	inactive	-3.74	inactive	–	–	–	–
O=C(O)c1ccc(CO)o1	inactive	-0.734	15	inactive	inactive	–	-10.4	11.8	inactive	–	inactive	inactive	inactive	–	–
Cc1cscn1	inactive	1.08	-1.32	–	inactive	inactive	0.707	-3.62	inactive	0.103	inactive	–	–	–	–
Nc1cccc2c(=O)[nH][nH]c(=O)c12	–	0.365	0.513	inactive	inactive	inactive	4.98	0.895	inactive	–	–	inactive	inactive	–	–
COc1ccc(N=[N+]([O-])c2ccc(OC)cc2)cc1	–	–	–	–	–	–	-28.6	-5.78	inactive	–	–	inactive	inactive	1.12 µM (active)	–
CCC(=O)/C=C/C1C(C)=CCCC1(C)C (stereo not given)	inactive	-0.103	0.561	inactive	inactive	inactive	0.358	0.395	inactive	–	–	inactive	inactive	–	inactive
OCCO	inactive	0.215	-4.04	–	inactive	inactive	-3.22	–	inactive	–	–	inactive	inactive	–	–
C1CCOC1	inactive	0.0348	-1.78	–	inactive	inactive	5.55	-1.37	inactive	2.84	inactive	–	–	–	–
Nc1nc(-c2ccccc2)cs1	inactive	–	22.8	–	–	inactive	4.04	0.545	inactive	–	–	inactive	–	35.5 µM (active)	–
CC(=O)C1(C)CC2=C(CCCC2(C)C)CC1C (stereo not given)	inactive	-1.01	-0.376	inactive	inactive	inactive	5.61	-9.23	inactive	2.11	inactive	–	–	–	–
C=C(C)C1CC=C(C)C(OC(C)=O)C1 (stereo not given)	inactive	0.261	-3.58	inactive	inactive	inactive	1.71	1.89	inactive	–	inactive	inactive	inactive	–	inactive
CCC(C)=O	–	-0.131	-7.5	inactive	inactive	inactive	-4.32	4.69	inactive	4.73	inactive	–	–	–	inactive
Nc1cccc(O)c1	inactive	2.45	0.244	inactive	inactive	–	-0.321	2.15	inactive	-3.29	inactive	–	–	–	–
Cc1ccc(S(=O)(=O)NC2CCCCC2)cc1	inactive	-0.456	-1.4	–	inactive	–	1.13	–	inactive	–	–	–	inactive	–	inactive
Oc1cccc(Nc2ccccc2)c1	–	4.89	-0.0901	inactive	inactive	inactive	-2.76	2.73	inactive	5.07	inactive	–	–	–	–
O=c1[nH][nH]c(=O)c2cc([N+](=O)[O-])ccc12	inactive	1.03	-4.9	inactive	inactive	inactive	5.62	-7.38	inactive	-1.39	inactive	–	–	–	–
C=CCCCCCCC=C	inactive	0.475	4.13	inactive	inactive	inactive	5.83	3	inactive	–	–	inactive	inactive	–	–
CCC(C)O (stereo not given)	inactive	–	0.282	inactive	inactive	inactive	-9.02	5.18	inactive	–	–	inactive	inactive	–	inactive
COc1ccc(N)c(OC)c1	–	3.03	4.7	inactive	inactive	inactive	4.1	1.67	inactive	–	–	–	–	–	–
C=CCCCC	inactive	0.475	-2.42	inactive	inactive	inactive	-4.9	3.02	inactive	0.496	inactive	–	–	–	–
